Data on 40 compounds can be found in article PMC7826789 (International Journal of Molecular Sciences, 2021).

Molecules are shown by their SMILES.
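Note: KINOMEscan scanMAX binding as percent activity remaining versus control; lower means stronger binding.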

The first experiment has as its system T1, NDR1.
T1 construct: gene STK38
To be noted: Compound Concentration (nM):1000.
Take `Cl.O=C(O[C@H]1CN[C@H](C#Cc2cc3ncnc(Nc4ccc5c(cnn5Cc5ccccc5)c4)c3s2)C1)N1CCOCC1` [GSK200398A]: the “Percent Control” value came to 100%. Take `COc1cc(C)c(N(C)C(=O)CN(C)C)cc1Nc1nc(Nc2cccc(F)c2C(N)=O)c2cc[nH]c2n1` [GSK2219385]: the “Percent Control” value amounted to 100%. The same measure, in the same setting: for `Nc1ncnc2occ(-c3ccc(NC(=O)Nc4cc(C(F)(F)F)ccc4F)cc3)c12` [GW770249X] the value was 94%; for `COc1cc(/C=N/Nc2ncnc3[nH]ncc23)ccc1O` [GW578748X], 73%. On the same count and under the same terms, the same measure for `C[C@@H](Oc1cc(-n2cnc3ccc(OC4CCN(C)CC4)cc32)sc1C(N)=O)c1ccccc1Cl` [GSK579289A]: 98%. Same read-out and setting: the same measure for `COc1ccc2c(-c3ccnc(Nc4cccc(OC(F)(F)F)c4)n3)cnn2n1` [GW810372X]: 100%; for `CN(C)c1cc2c(Nc3ccc4c(cnn4Cc4ccccc4)c3)ncnc2cn1` [GW282974X]: 100%.

A further experiment relates to T2, NDR2.
T2 construct: gene STK38L
To be noted: Compound Concentration (nM):1000.
Turning to `CCn1c(-c2nonc2N)nc2c(C#CC(C)(C)O)nc(OCCNC)cc21.Cl` [GSK949675], the “Percent Control” value is 81%.

Turning to `Cl.O=S1CCN(Cc2ccc(-c3ccc4ncnc(Nc5ccc(OCc6ccccc6)c(F)c5)c4c3)o2)CC1` [GW576924A], the “Percent Control” value was 100%. Still for that read-out and setting: for `CCS(=O)(=O)c1ccc(OC)c(Nc2ncc(-c3cccc(OC)c3)o2)c1` [GW580509X] the value was 100%; for `Cl.c1ccc(Cc2nc3ccc(Nc4ncnc5ccccc45)cc3[nH]2)cc1` [GR269666A], 100%. Still for that read-out and setting: the same measure for `NS(=O)(=O)c1ccc(N/N=C2\C(=O)Nc3ccc(C(=O)NCCc4c[nH]cn4)cc32)cc1` [GW300660X]: 100%; for `C/C(Nc1ccc(S(N)(=O)=O)cc1)=C1/C(=O)Nc2ccccc21` [GW335962X]: 87%; for `COc1ccccc1-c1cc(/C=C2\C(=O)Nc3ncc(Br)cc32)cc(Br)c1O` [GW442130X]: 74%. Same read-out and setting: the same measure for `NS(=O)(=O)c1ccc(N/N=C2\C(=O)Nc3ccc(-c4cnco4)cc32)cc1` [GW276655]: 68%. Consider `CN(C)CCNC(=O)Nc1ccc(N(C)c2ccnc(Nc3ccc(CS(C)(=O)=O)cc3)n2)cc1.Cl` [GW830900A], for which the “Percent Control” value is 100%.

Take `COc1ccc2[nH]c3c4[nH]c5ccc(OC)cc5c4c4c(c3c2c1)C(=O)NC4=O` [GW296115X]: the “Percent Control” value was 72%. On the same count and under the same terms, for `COc1cc2ncnc(Nc3ccc4c(cnn4Cc4ccccc4)c3)c2cc1OC.Cl` [GW282449A] the value was 100%; for `NS(=O)(=O)c1ccc(N/N=C2\C(=O)Nc3ccc(Cl)cc32)cc1` [GW280670X], 100%; for `CN1CCN(C(=O)c2ccc(NC(=O)Nc3ccc(N(C)c4ccnc(Nc5ccc(CS(C)(=O)=O)cc5)n4)cc3)cc2)CC1.Cl` [GW830263A], 100%.

Consider `COC(=O)Nc1nc2ccc(Oc3ccc(NC(=O)Nc4cc(C(F)(F)F)ccc4F)cc3)cc2s1.Cl` [GW693917A], for which the “Percent Control” value is 94%. Regarding `COc1ccc2cc(-c3c(-c4ccncc4)nc(-c4ccc(S(C)(=O)=O)cc4C)n3C)ccc2c1` [SB-633825], the “Percent Control” value is 63%. Same read-out and setting: for `COc1cc(C=NNc2ncnc3c2cnn3-c2ccccc2)ccc1O` [GW513184X] the value was 100%. Still for that read-out and setting: the same measure for `COc1cccc(-n2ncc3c(N/N=C/c4ccncc4)ncnc32)c1` [GW784752X]: 100%; for `COc1cc(N2CCN(C(C)C)CC2)ccc1Nc1nc(Nc2ccc(F)cc2C(=O)NC[C@@H](O)CO)c2cc[nH]c2n1` [GSK1392956A]: 91%. Take `CC(C)COC(=O)c1ccc2c(c1)/C(=C/Nc1ccc(S(N)(=O)=O)cc1)C(=O)N2` [GW416981X]: the “Percent Control” value is 100%. Same read-out and setting: for `CC1=C(C(=O)Nc2ccc3[nH]ncc3c2)C(c2ccc3ccccc3c2)CC(=O)N1` (centres unmarked) [GSK270822A] the value was 61%; for `NS(=O)(=O)c1ccc(Nc2ncc(-c3ccccc3)o2)cc1` [GW572399X], 100%; for `CC1=C(C(=O)Nc2ccc3[nH]ncc3c2)C(c2ccc(Cl)c(Cl)c2)CC(=O)N1` (centres unmarked) [GSK299115A], 67%. On the same count and under the same terms, the same measure for `NS(=O)(=O)c1ccc(N/N=C2\C(=O)Nc3ccc(C(=O)NCc4ccncc4)cc32)cc1` [GW300657X]: 82%; for `CCc1ccc(Oc2nccc(-c3c(-c4ccc(F)cc4)ncn3C3CCNCC3)n2)cc1` [SB-242719]: 96%; for `Cl.O=C(Nc1ccc(Oc2ccc3[nH]c(NC(=O)c4ccccc4)nc3c2)cc1)Nc1cc(C(F)(F)F)ccc1F` [GW709042A]: 100%. On the same count and under the same terms, the same measure for `COc1cccc(-c2c[nH]c3c(N/N=C/c4ccncc4)ncnc23)c1` [GW814408X]: 98%; for `CCS(=O)(=O)c1ccc(OC)c(Nc2ncc(-c3cccc(F)c3)o2)c1` [GW621970X]: 100%. Regarding `Cc1cc(O)cc(C)c1/C=C/c1cncc(C(N)=O)c1` [GW435821X], the “Percent Control” value was 100%. Still for that read-out and setting: the same measure for `Cl.O=C(Nc1ccc(Oc2ccc3[nH]c(NC(=O)c4ccco4)nc3c2)cc1)Nc1cc(C(F)(F)F)ccc1F` [GW683134A]: 76%. Regarding `O=C(Nc1n[nH]c2nc(-c3ccc(O)cc3)c(Br)cc12)C1CC1` [SB-725317], the “Percent Control” value was 100%. The same measure, in the same setting: the same measure for `COc1cc2ncn(-c3cc(O[C@H](C)c4ccccc4Cl)c(C(N)=O)s3)c2cc1OC` [GSK237701A]: 100%; for `COc1ccc(COc2ccc(Cc3cnc(N)nc3N)cc2OC)cc1` [GW632580X]: 86%; for `O=C1Nc2ccc(C(=O)c3ccco3)cc2C1=Cc1cc(Cl)c(O)c(Cl)c1` [GW406108X]: 88%. Same read-out and setting: the same measure for `Cl.O=C(O[C@H]1CN[C@H](C#Cc2cc3ncnc(Nc4ccc5c(cnn5Cc5ccccc5)c4)c3s2)C1)N1CCOCC1` [GSK200398A]: 100%; for `COc1cc(C)c(N(C)C(=O)CN(C)C)cc1Nc1nc(Nc2cccc(F)c2C(N)=O)c2cc[nH]c2n1` [GSK2219385]: 85%; for `Nc1ncnc2occ(-c3ccc(NC(=O)Nc4cc(C(F)(F)F)ccc4F)cc3)c12` [GW770249X]: 100%.

For the compound `COc1cc(/C=N/Nc2ncnc3[nH]ncc23)ccc1O` [GW578748X], the “Percent Control” value is 100%. The same measure, in the same setting: for `C[C@@H](Oc1cc(-n2cnc3ccc(OC4CCN(C)CC4)cc32)sc1C(N)=O)c1ccccc1Cl` [GSK579289A] the value was 88%; for `COc1ccc2c(-c3ccnc(Nc4cccc(OC(F)(F)F)c4)n3)cnn2n1` [GW810372X], 96%. Same read-out and setting: the same measure for `CN(C)c1cc2c(Nc3ccc4c(cnn4Cc4ccccc4)c3)ncnc2cn1` [GW282974X]: 84%.
